The text below walks through data of PubChem BioAssay (NCATS).

Structures are written as SMILES. Inconclusive results are not listed. Calls of active or inactive are those of the source. Unless noted, calls come from the whole dose curve; as a rule, active = well fitted curve in the direction sought with a large enough effect; inconclusive = small, poorly fitted or top-dose-only effect, or another doubt; inactive = no such curve, though single readings can be large; an effect the other way counts as inactive or inconclusive.

In assay [1] the target is Ferritin light chain (Equus caballus) (UniProt P02791). As to the kind of experiment: qHTS Validation Assay for Identification of Novel General Anesthetics (AID 2323). The method, boiled down: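 Fluorescence at 535 nm (excitation 380 nm) reported loss of 1-AMA binding to horse-spleen apoferritin (10 uM) in PBS with 50% saturated 1-aminoanthracene, after 10 min room-temperature incubation with compound; values from Hill fits of normalized response.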
(Quantitative high-throughput screening tests each substance at several concentrations.)

Assay [2] has as its target ATP-dependent DNA helicase Q1 (Homo sapiens) (UniProt P46063). As to the kind of experiment: qHTS Validation Assay for Inhibitors of RecQ-Like Dna Helicase 1 (RECQ1) (AID 2353). Note: potency is the fitted concentration of half-maximal effect. The method, boiled down: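 RECQ1T1 50 nM; forked duplex (20 bp + 30-nt ss tails) 200 nM, ATP 2 mM final; pH 8.0, 2 mM MgCl2, 2.5 ug/ml poly(dI-dC); 15 min compound preincubation; discontinuous kinetic read over 2 h at RT.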

For assay [3], the target named is RecQ-like DNA helicase BLM (Homo sapiens) (UniProt P54132). As to the kind of experiment: qHTS Validation Assay for Inhibitors of Bloom's syndrome helicase (BLM) (AID 2364). In outline: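 Forked 20-bp duplex substrate (200 nM, TAMRA/BHQ-2) plus 2 mM ATP added after 15 min compound preincubation with 50 nM enzyme, pH 8.0, poly(dI-dC) 2.5 ug/ml. Strand separation followed by fluorescence (525/598 nm) over 2 h, normalized to enzyme-free and DMSO controls.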

Assay [4] can be described thus: Cytometric Cell-Based qHTS for Inhibitors of the mTORC1 Signaling Pathway in MEF (Tsc2-/-, p53-/-) Cells (AID 2660).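 Note: percent of cells above a phospho-rpS6 to PI ratio cutoff in each well.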 In outline:
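Tsc2-/-, p53-/- MEFs (empty vector) exposed to compound 24 h at 37 C, fixed, stained with Alexa-488 anti-phospho-rpS6 Ser235/236 and propidium iodide. Acumen laser scanning; phospho-S6/PI ratio thresholded against 7.5 nM rapamycin, reported as % positive cells.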

Assay [5] can be described thus: High Content Imaging Cell-Based qHTS for Inhibitors of the mTORC1 Signaling Pathway in MEF (Tsc2-/-, p53-/-) Cells (AID 2666).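 Note: percent of cells scored positive for phospho-rpS6 Ser235/236 immunostaining by imaging.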 The conditions noted are these: at 38.3 µM (top of the series). The method, boiled down:
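Tsc2-/-, p53-/- MEFs (empty-vector stable) grown in DMEM + 10% FBS were exposed to compounds for 24 hrs at 37 degree Celsius, fixed, and stained with Alexa-488 anti-phospho-rpS6 Ser235/236 plus Hoechst. Imaging gave the percentage of positive cells per well.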

Assay [6] in a line: High Content Imaging Cell-Based qHTS for Inhibitors of the mTORC1 Signaling Pathway in MEF Cells (AID 2667).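 Note: Tsc2-/- p53-/- MEFs stably re-expressing wild-type Tsc2 exposed 24 h.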 In outline:
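Tsc2-/-, p53-/- MEFs stably re-expressing WT Tsc2, grown in DMEM + 10% FBS, were treated with compounds for 24 hrs at 37 degree Celsius, fixed, and stained with Alexa-488 phospho-rpS6 Ser235/236 antibody plus Hoechst; results given as % positive cells.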

The nature of assay [7]: Cytometry Cell-Based qHTS for Inhibitors of the mTORC1 Signaling Pathway in MEF cells (AID 2668).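 Note: Tsc2-/- p53-/- mouse embryonic fibroblasts stably re-expressing wild-type Tsc2; percent cells positive for phospho-rpS6 Ser235/236 relative to propidium iodide stain.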 The method, boiled down: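 Tsc2-/-, p53-/- MEFs re-expressing WT Tsc2; cpd 24 hrs, 37 degree Celsius; PFA fix, Alexa-488 p-rpS6 (Ser235/236) Ab 2 hrs RT, PI counterstain; Acumen 488nm scan; p-S6/PI ratio → % positive cells; PI count = viability.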
The nature of assay [8]: Validation screen for inhibitors of Lassa infection (AID 463096; calls by dose curve).
Assay [9] can be described thus: Validation screen for small molecules that induce DNA re-replication in MCF 10A normal breast cells (AID 463097). Note: nearly all actives have a fitted effect of over 60% in size. The method, boiled down: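 Image-based qHTS: normal breast cells are incubated with compound for 48 hr, stained with Hoechst, and scanned for total nuclear fluorescence. Compounds raising the fraction of nuclei with elevated DNA content count as re-replication inducers.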

For assay [10], the target named is DNA polymerase III PolC-type (Bacillus subtilis (strain 168)) (UniProt P13267). As to the kind of experiment: qHTS Validation Assay for the Inhibitors of DNA Replication in Gram-Positive Bacteria (AID 485295).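 Note: reconstituted holoenzyme with PolC plus beta clamp SSB and primase; PicoGreen fluorescence of double-stranded DNA made on primed circular M13 template.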 In outline:
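First, compound is mixed with the reconstituted replication complex and held at room temperature. Next, circular single-stranded M13Gori with nucleotides starts synthesis. Finally, PicoGreen in EDTA halts the reaction and stains double-stranded product for fluorescence reading.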

In assay [11] the target is Tumor susceptibility gene 101 protein (Homo sapiens) (UniProt Q99816). As to the kind of experiment: qHTS Validation Assay for Iinhibitors of HIV-1 Budding by Blocking the Interaction of PTAP/TSG101 (AID 485342; calls by dose curve). The method, boiled down:
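Binding of a FITC-tagged PTAP-motif peptide (50 nM) to the Tsg101 binding domain (10 uM) is monitored by fluorescence polarization. Compounds are pin-delivered before peptide addition, and incubation runs 20 min at room temperature.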

A short description of assay [12]: qHTS Validation Assay to Find Inhibitors of Chronic Active B-Cell Receptor Signaling (AID 485345; active = well fitted curve in the direction sought with a large enough effect in the main read-out, with a control signal flat, not every such curve was filed as active). The method, boiled down:
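Read-out: ratio of filter-corrected green (IkappaBalpha fusion) to red (native) luciferase signal in doxycycline-induced TMD8 cells after 4 h at 37C. Titration spanned 46 uM–3 nM; Data were normalised to basal cells and 10 uM MG-132 wells.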

In assay [13] the target is Beta-2 adrenergic receptor (Homo sapiens) (UniProt P07550). As to the kind of experiment: qHTS validation assay of beta-arrestin-biased ligands of beta2-adrenergic receptor (AID 485366). In outline: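 qHTS, Tango cells, 1500 cells/well, DMEM + 1% FBS. Cpd 18 hr at 37 degrees C. Luciferin/ATP/CoA detection mix, 15 min RT, luminescence read. %Activity from corrected signal; CRC fit, curve class.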

Assay [14] can be described thus: Quantitative high throughput screen for delayed death inhibitors of the malarial parasite plastid, 96 hour incubation (AID 488745).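 Note: luciferase-expressing P. falciparum in erythrocytes at 2% hematocrit and 0.1% parasitemia; nearly all actives have a fitted effect of over 70% in size.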 In outline: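 Luciferase-expressing P. falciparum, infected RBCs 2% Hct/0.1% parasitemia (final); 96 h cpd exposure, 37 C, 5% CO2; RPMI 1640 + 0.5% Albumax, bicarbonate, gentamycin. Readout: luminescence loss = growth inhibition.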

Assay [15] can be described thus: Quantitative high throughput screen for delayed death inhibitors of the malarial parasite plastid, 48 hour incubation (AID 488752). Note: nearly all actives have a fitted effect of over 65% in size. The method, boiled down: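 Luciferase-expressing P. falciparum in RBCs, 2% Hct, 0.1% parasitemia final; RPMI 1640 + 0.5% Albumax; 48 h, 37 C, 5% CO2; luminescence readout, signal drop = growth inhibition.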
For assay [16], the target named is Flap endonuclease 1 (Homo sapiens) (UniProt P39748). As to the kind of experiment: qHTS Validation Assay for the Inhibitors of Human Flap endonuclease 1 (FEN1) (AID 488816). The method, boiled down:
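qHTS format: compounds and 10 nM FEN1 incubated 15 min at room temperature before adding 50 nM substrate. Cleavage followed by reads at 0 and 15 min; normalized data fitted to a four-parameter Hill curve.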

Assay [17] has as its target Ubiquitin carboxyl-terminal hydrolase 2 (Homo sapiens) (UniProt O75604). As to the kind of experiment: qHTS Validation Assay for Inhibitors of Ubiquitin-specific Protease USP2a Using CHOP2 as the Reporter (AID 463106). In outline: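 Readout was coupled fluorescence (Ex 485/Em 531 nm), read 60 min after adding 25 nM final Ub-CHOP2 and 25 nM reporter substrate. Beforehand, 10 nM final USP2 core had 30 min at RT with compound in pH 8.0 buffer. Curves were fitted after normalization to NEM and flagged for artifacts using time-zero reads.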

The target in assay [18] is ATP-dependent 6-phosphofructokinase (Trypanosoma brucei brucei) (UniProt O15648). As to the kind of experiment: qHTS Validation Assay to Find Inhibitors of T. brucei phosphofructokinase (AID 485368). The note with it: outcome: dose series up to 57.5 µM. In outline:
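Luminescent ADP detection measures PFK turnover of fructose-6-phosphate (0.5 mM) with ATP (0.1 mM) at pH 8.0. Reaction runs 45 min at room temperature with 1.25 nM enzyme; inhibitors tested as titrations up to 57 uM.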

Assay [19] deals with Thioredoxin reductase 1, cytoplasmic (Rattus norvegicus) (UniProt O89049). As to the kind of experiment: qHTS Assay for Inhibitors of Mammalian Selenoprotein Thioredoxin Reductase 1 (TrxR1) (AID 488773).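 Note: drop in NADPH fluorescence over an 8 min run after selenite addition; nearly all actives have a fitted effect of over 40% in size.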 The method, boiled down:
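Inhibition is scored from the loss of NADPH fluorescence between first and last reads of an 8-min kinetic run. Selenite (400 uM) was the substrate, added after 15 min compound preincubation at room temperature.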

Assay [20] is described as follows: qHTS Assay for Identification of Small Molecule Inducers of Hypoxia Response (AID 2120; active = well fitted curve in the direction sought with a large enough effect in the signal ratio, with a control signal flat, not every such curve was filed as active; the % refers to the signal ratio). The method, boiled down:
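Read-out: CCF4 FRET emission ratio 460nm/530nm (excitation 405nm), converted to %Activity, with AC50 fitted across a compound titration. ME-180 cells carried an HRE-driven beta-lactamase reporter; compound exposure 17 h, 37 degrees C.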

Sequence of Ferritin light chain (Equus caballus) (P02791 2-175 limits assumed): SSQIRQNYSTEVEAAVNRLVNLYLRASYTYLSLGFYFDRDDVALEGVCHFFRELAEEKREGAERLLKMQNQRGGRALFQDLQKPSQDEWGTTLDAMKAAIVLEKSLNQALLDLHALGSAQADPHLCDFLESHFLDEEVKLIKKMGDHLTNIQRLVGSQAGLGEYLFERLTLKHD
Sequence of Tumor susceptibility gene 101 protein (Homo sapiens) (Q99816 whole entry, looked up, the tested form may be a part): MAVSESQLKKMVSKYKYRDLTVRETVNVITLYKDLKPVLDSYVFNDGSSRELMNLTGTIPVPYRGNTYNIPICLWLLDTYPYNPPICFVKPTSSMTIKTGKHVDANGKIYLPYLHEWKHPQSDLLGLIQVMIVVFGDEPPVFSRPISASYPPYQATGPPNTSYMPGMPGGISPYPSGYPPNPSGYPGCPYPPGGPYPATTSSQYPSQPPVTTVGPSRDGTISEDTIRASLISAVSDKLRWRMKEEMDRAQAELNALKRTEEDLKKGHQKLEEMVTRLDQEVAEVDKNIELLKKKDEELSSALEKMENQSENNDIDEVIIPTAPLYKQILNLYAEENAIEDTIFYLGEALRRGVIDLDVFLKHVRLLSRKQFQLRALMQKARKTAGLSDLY
Sequence of Flap endonuclease 1 (Homo sapiens) (P39748 whole entry, looked up): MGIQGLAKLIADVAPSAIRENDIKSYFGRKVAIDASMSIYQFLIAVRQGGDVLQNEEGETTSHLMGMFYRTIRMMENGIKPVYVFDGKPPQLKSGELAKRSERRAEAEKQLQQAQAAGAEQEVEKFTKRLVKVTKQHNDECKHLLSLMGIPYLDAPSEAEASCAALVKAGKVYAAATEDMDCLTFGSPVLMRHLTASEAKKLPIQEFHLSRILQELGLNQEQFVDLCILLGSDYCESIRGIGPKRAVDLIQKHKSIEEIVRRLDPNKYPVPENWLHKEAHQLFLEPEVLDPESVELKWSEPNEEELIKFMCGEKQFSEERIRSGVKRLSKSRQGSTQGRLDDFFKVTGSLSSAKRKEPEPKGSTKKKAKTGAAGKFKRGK
Sequence of DNA polymerase III PolC-type (Bacillus subtilis (strain 168)) (P13267 whole entry, looked up): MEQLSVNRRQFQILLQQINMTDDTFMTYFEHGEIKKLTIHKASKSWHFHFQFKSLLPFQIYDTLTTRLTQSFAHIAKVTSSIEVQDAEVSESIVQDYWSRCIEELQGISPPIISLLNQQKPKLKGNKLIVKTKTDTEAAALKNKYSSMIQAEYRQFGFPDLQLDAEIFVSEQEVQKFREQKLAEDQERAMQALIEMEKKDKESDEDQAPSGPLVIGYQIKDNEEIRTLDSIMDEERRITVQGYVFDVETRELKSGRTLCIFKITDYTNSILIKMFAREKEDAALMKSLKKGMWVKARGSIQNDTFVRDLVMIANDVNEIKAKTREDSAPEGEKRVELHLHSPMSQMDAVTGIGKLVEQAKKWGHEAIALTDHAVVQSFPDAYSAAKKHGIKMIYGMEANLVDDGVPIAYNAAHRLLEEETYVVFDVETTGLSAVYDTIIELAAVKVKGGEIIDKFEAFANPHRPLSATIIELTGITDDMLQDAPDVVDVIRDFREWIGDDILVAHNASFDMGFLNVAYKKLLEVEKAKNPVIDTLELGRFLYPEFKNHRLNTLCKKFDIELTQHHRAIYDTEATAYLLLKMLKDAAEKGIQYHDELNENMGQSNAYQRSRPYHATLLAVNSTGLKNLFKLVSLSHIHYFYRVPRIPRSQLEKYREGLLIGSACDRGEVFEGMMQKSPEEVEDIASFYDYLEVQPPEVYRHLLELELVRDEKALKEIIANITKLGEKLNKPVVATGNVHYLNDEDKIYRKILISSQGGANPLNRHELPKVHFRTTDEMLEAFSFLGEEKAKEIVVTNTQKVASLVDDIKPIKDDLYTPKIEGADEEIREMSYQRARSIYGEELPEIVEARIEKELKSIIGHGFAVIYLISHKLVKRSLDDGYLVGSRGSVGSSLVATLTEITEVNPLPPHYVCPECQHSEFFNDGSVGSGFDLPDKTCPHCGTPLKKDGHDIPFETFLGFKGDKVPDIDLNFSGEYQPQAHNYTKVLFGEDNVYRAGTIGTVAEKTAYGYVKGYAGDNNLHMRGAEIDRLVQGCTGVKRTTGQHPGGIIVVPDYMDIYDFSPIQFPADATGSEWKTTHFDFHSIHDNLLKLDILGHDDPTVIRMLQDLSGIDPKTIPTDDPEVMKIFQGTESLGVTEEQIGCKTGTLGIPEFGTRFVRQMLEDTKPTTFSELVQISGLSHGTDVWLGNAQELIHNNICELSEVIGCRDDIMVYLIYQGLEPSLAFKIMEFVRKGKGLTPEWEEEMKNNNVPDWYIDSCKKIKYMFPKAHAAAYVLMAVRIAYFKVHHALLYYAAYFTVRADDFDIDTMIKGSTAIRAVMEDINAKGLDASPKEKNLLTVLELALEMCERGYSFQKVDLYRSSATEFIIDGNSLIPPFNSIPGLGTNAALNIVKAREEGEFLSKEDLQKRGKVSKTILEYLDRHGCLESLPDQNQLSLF
Sequence of Thioredoxin reductase 1, cytoplasmic (Rattus norvegicus) (O89049 whole entry, looked up): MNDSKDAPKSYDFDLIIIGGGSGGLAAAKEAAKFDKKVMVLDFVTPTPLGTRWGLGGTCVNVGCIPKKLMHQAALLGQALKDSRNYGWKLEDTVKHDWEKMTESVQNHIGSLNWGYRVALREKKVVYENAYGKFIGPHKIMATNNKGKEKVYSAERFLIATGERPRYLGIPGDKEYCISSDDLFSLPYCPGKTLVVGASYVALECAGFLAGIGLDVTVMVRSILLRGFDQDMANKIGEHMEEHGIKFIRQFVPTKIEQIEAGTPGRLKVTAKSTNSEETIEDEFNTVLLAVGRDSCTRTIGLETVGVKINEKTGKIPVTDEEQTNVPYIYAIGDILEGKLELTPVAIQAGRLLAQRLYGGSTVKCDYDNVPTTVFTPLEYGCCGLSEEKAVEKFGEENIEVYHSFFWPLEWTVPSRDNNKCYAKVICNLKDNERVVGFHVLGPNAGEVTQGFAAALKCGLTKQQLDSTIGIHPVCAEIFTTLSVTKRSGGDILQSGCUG
Sequence of Ubiquitin carboxyl-terminal hydrolase 2 (Homo sapiens) (O75604 whole entry, looked up): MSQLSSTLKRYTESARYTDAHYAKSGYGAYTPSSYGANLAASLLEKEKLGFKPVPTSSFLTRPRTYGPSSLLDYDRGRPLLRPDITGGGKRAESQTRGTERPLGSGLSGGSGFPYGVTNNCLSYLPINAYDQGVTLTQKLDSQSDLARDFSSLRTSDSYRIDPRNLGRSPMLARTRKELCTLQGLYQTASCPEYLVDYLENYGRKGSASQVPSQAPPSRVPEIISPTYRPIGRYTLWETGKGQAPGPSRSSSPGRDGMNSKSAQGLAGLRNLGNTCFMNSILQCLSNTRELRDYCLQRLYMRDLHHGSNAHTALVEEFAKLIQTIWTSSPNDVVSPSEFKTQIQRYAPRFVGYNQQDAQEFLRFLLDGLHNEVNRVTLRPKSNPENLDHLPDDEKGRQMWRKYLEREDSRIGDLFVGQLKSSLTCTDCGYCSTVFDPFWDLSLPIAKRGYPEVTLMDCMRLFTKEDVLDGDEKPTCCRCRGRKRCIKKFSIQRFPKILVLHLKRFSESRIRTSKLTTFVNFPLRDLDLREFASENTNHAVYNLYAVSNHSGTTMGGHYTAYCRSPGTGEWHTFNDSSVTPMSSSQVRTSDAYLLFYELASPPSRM
Sequence of Beta-2 adrenergic receptor (Homo sapiens) (P07550 whole entry, looked up): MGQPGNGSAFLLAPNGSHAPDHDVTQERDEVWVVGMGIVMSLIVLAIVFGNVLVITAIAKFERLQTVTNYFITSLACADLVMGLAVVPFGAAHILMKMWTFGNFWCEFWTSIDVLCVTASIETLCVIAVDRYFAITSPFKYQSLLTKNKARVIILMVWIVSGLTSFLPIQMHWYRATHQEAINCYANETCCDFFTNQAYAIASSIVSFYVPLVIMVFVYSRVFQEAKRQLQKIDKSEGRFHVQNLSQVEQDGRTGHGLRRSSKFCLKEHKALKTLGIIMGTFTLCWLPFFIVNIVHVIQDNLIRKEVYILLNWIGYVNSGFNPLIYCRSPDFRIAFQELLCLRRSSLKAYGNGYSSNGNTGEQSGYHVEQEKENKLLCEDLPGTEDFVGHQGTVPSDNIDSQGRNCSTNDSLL
Sequence of ATP-dependent DNA helicase Q1 (Homo sapiens) (P46063 whole entry, looked up): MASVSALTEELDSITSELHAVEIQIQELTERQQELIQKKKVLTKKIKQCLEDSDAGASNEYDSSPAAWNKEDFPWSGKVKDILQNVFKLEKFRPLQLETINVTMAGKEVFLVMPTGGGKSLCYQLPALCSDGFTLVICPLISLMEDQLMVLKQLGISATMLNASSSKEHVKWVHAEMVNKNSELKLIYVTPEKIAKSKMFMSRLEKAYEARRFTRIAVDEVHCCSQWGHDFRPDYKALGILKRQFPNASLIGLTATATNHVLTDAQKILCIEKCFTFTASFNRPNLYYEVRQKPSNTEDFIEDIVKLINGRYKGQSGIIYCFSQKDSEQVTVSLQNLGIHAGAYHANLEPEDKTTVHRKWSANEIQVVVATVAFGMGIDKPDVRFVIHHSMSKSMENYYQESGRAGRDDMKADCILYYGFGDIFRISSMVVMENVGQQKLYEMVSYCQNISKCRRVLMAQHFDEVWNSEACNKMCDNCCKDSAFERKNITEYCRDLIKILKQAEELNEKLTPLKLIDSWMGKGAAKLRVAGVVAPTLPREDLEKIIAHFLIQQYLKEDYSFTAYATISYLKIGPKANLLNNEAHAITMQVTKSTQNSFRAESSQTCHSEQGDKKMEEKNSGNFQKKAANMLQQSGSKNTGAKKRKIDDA

As to `CCCCC/C=C\C/C=C\C/C=C\C/C=C\CCCC(=O)NCC(=O)O`, the compound was called inactive in assay [1], in assay [3], in assay [4], in assay [5], in assay [6] and in assay [7]. The outcome in assay [8], in [9], in assay [10], in assay [11], in assay [12] and in [13] was inactive. The outcome in assay [16] was inactive. The Potency in [2] is 3.98 µM (active). Besides, the Potency entry in [14] and in [15] was “inactive” in each case.

For `NCCc1ccc(O)cc1`, the outcome in assay [1], in [4], in assay [5], in [6], in assay [7] and in [8] was inactive. The outcome in assay [9], in [17], in assay [10], in assay [11], in assay [12] and in assay [13] was inactive. The compound was called inactive in assay [18], in assay [19] and in [16]. The Potency result in assay [2], in assay [14] and in assay [15] was “inactive” each time.

With `CN1C(=O)CCS(=O)(=O)C1c1ccc(Cl)cc1` (centres undefined), the outcome in assay [1], in assay [3], in [4], in assay [5], in [6] and in [7] was inactive. The outcome in [8], in assay [9], in assay [17], in [10], in assay [11] and in assay [12] was inactive. Besides, the result in [13], in [18], in [19] and in assay [16] was inactive. Moreover, the Potency entry in assay [2], in [14] and in assay [15] was “inactive” throughout.

Regarding `C[C@H]1O[C@@H](n2cc(F)c(=O)[nH]c2=O)[C@H](O)[C@@H]1O`, the compound was called inactive in assay [8].

Turning to `CC(=O)OCC1=C(C(=O)O)N2C(=O)[C@@H](NC(=O)Cc3cccs3)[C@H]2SC1`, the compound was called inactive in assay [8].

For the compound `C=C(C)[C@H]1CN[C@H](C(=O)O)[C@H]1CC(=O)O`, the call in assay [1], in assay [4], in assay [5], in [6], in assay [7] and in [8] was inactive. Besides, the outcome in assay [9], in [17], in assay [10], in assay [11], in assay [12] and in assay [13] was inactive. For the same compound, the compound was classed as inactive in [19] and in assay [16]. Also, the Potency result in assay [2], in assay [14] and in assay [15] was “inactive” in each case.

With `CCn1cc(C(=O)O)c(=O)c2cc(F)c(N3CCNC(C)C3)c(F)c21` (centres undefined), the compound was called inactive in [8].

For the compound `COP(=S)(OC)Oc1ccc(SC)c(C)c1`, in [20], the call was inactive.
